Consider 44 molecules from ChEMBL document CHEMBL4888484, “Replenishing the malaria drug discovery pipeline: Screening and hit evaluation of the MMV Hit Generation Library 1 (HGL1) against asexual blood stage Plasmodium falciparum ,using a nano luciferase reporter read-out” (2022).

The structures appear in SMILES notation. Among all 150,000 compounds or so, about 540 (0.36%) showed an effect of 50% or more. Shown is part of a subset that was picked to be rich in strong results.

The subject of this assay is Plasmodium falciparum. The assay is described as follows: Primary screen in NF54 nanoGlo assay, in single point, at 2uM, 72h; a lower Z score goes with more inhibition. Particulars: timepoint 72 hour. Format: functional, Erythrocyte.
What is called % Inhibition is the change of the read-out against control, counted positive when it falls. For the molecule `COc1ccc(Oc2cn[nH]c2-c2ccc(OCc3ccc(F)cc3)cc2O)cc1`, the “% Inhibition” value is 4% and the Z score turned out to be -0.82.

With `CC(C)c1nc(C(=O)Nc2[nH]nc(C3CC3)c2C#N)cs1`, the “% Inhibition” value is on record as -25% and the Z score is 3.79.

Regarding `Cc1cccc(CN2CCC[C@@](O)(CN3CCN(CC4CC4)CC3)C2=O)c1`, the “% Inhibition” value is -10% and the Z score was found to be 1.1.

In the case of `c1ccc2c(-c3cc4c(c(O[C@H]5CCOC5)c3)OCCNC4)csc2c1`, the “% Inhibition” value is reported as -8% and the Z score came out at 1.61.

With `Cc1ccc(C)c(N/C(=N\OCc2ccc(Cl)cc2)c2nonc2N)c1`, the “% Inhibition” value was -1% and the Z score is 0.28.

Turning to `COc1ccc(Cl)cc1C(=O)Nc1cc(C2CC2)nn1-c1nc(C)cc(=O)[nH]1`, the “% Inhibition” value amounted to 63% and the Z score is -6.61.

On to `O=C(c1cccc(-n2cnnn2)c1)N1CCN(C(c2ccccc2)c2ccccc2)CC1`, for which the “% Inhibition” value is reported as 10% and the Z score is -1.28.

Take `O=C(CCS(=O)(=O)c1ccccc1)N1CC[C@H](Oc2cc(C(F)(F)F)ccn2)C1`: the “% Inhibition” value was -6% and the Z score came out at 1.09.

Consider `C[C@H](Nc1ncc(C(F)(F)F)cc1Cl)C(N)=O`, for which the “% Inhibition” value amounted to -10% and the Z score was 1.96.

Take `O=C(O)c1ccc2c(NC3CCCC3)ncnc2c1`: the “% Inhibition” value is reported as -5% and the Z score is 0.71.

On to `CC(Nc1ccc(C#N)nc1)C1CCCOC1` (stereo not drawn), for which the “% Inhibition” value is recorded as 1% and the Z score is -0.15.

On to `Clc1ccccc1OCCn1nc(C2CC2)nc1C1CC1`, for which the “% Inhibition” value is given as 2% and the Z score is recorded as -0.37.

`CCN(C)C1(CNC(=O)c2ccc(-c3cnccn3)cc2)CCCC1`: the “% Inhibition” value turned out to be -14% and the Z score is on record as 2.04.

Regarding `NC(=O)C1CCN(CCC(=O)N2CCc3cc4ccc3[C@@H]2c2cccc(c2)OCCCNC(=O)c2cc(ccc2O)O4)CC1`, the “% Inhibition” value turned out to be 92% and the Z score was -17.59.

Consider `Cc1cc(C(F)(F)F)n(C[C@@H](C)Cn2cc(-c3cncnc3)nn2)n1`, for which the “% Inhibition” value is listed as -6% and the Z score came out at 0.77.

Take `Clc1ccc(-c2cn3c(nc4ccccc43)c(-c3ccccc3)n2)cc1`: the “% Inhibition” value is -43% and the Z score is recorded as 5.09.

As to `CC1CCCN(C(C)CNC(=O)CCNC(=O)C2CC2C)C1` (stereo not drawn), the “% Inhibition” value is given as -5% and the Z score is reported as 0.79.

As to `CN(Cc1ccc2ccn(C)c2c1)C[C@H]1CCCCO1`, the “% Inhibition” value worked out at -2% and the Z score is listed as 0.4.

Turning to `O=c1c2cc(F)ccc2c(Br)cn1CC1(CO)COC1`, the “% Inhibition” value is reported as 20% and the Z score is listed as -2.48.

Take `CCS(=O)(=O)CCNC(=O)c1ccnc(C(C)C)n1`: the “% Inhibition” value is given as -4% and the Z score was 0.73.

With `CCCCn1c(NC(=O)c2ccccc2Cl)c(S(=O)(=O)c2ccccc2)c2nc3ccccc3nc21`, the “% Inhibition” value was -7% and the Z score was 0.7.

Take `O=C1N[C@H]2CC[C@@H]1CN(C(=O)c1cccc(-c3ccc4nccc(O)c4c3)c1)C2`: the “% Inhibition” value was -3% and the Z score came out at 0.64.

On to `CC1CCC(O)(CS(=O)(=O)Cc2nccs2)CC1` (stereo not drawn), for which the “% Inhibition” value was -8% and the Z score is on record as 1.13.

Take `CCOc1ccc2ccccc2c1C(=O)Nc1cc(C)nn1-c1nc2c(c(=O)[nH]1)CCC2`: the “% Inhibition” value is listed as 92% and the Z score is -17.

On to `Cc1nc(CNC(=O)c2nc3ccccc3[nH]c2=O)cs1`, for which the “% Inhibition” value is 5% and the Z score is recorded as -0.75.

For `CC(C)n1cc(C(=O)N(CCOc2ccc(Cl)cc2)Cc2ccco2)cn1`, the “% Inhibition” value is -9% and the Z score was 1.28.

As for `Oc1cc(-c2ccc(F)cc2)nn1-c1nc2ccccc2[nH]1`, the “% Inhibition” value was 36% and the Z score is recorded as -4.09.

In the case of `CN(CCO)C[C@@H]1CN(C(=O)C2(c3ccccc3)CCCC2)C[C@@H]1CO`, the “% Inhibition” value is on record as -27% and the Z score was 2.7.

Take `COc1nc(NCC2CCN(CC(C)C)CC2)ncc1F`: the “% Inhibition” value is -2% and the Z score was 0.24.

On to `N#Cc1nccnc1N[C@H]1CCCN(CC(F)(F)F)C1`, for which the “% Inhibition” value is reported as -11% and the Z score stood at 1.83.

Take `COc1ccc(-c2nc3ccc(C(=O)NC4CCCC(C)C4C)cc3nc2-c2ccc(OC)c(OC)c2)cc1OC` (stereo not drawn): the “% Inhibition” value is 24% and the Z score amounted to -2.87.

In the case of `COc1ccc(CC(=O)N2C3COCC2C3)nc1`, the “% Inhibition” value was 33% and the Z score was found to be -3.69.

For the molecule `CCOc1ccc(NC(=O)C2CCN(c3c(C(=O)N(CC)CC)cnc4snc(C)c34)CC2)cc1`, the “% Inhibition” value was 5% and the Z score is on record as -0.93.

In the case of `CC(C)NC[C@H](O)Cn1c(-c2ccccc2)ccc1-c1ccccc1`, the “% Inhibition” value is given as 8% and the Z score amounted to -1.24.

As for `Cc1n[nH]c(=O)c2c1cnn2-c1ccc(F)cc1`, the “% Inhibition” value is recorded as 20% and the Z score was -2.53.

As for `CCOc1cc(CN2CC[S+]([O-])CC2)ccc1OC`, the “% Inhibition” value was 6% and the Z score is given as -1.1.

Take `Cc1cc(S(=O)(=O)N(CCN(C)C)C2CCN(C)CC2)c(C)o1`: the “% Inhibition” value is -16% and the Z score was 1.43.

As to `O=C(Nc1ccc2c(c1)OCO2)c1ccc(=O)n(Cc2ccc(Cl)cc2)c1`, the “% Inhibition” value was -15% and the Z score amounted to 1.88.

For `Cc1ccccc1OCC(=O)NS(C)(=O)=O`, the “% Inhibition” value is -1% and the Z score was determined as 0.11.

For `Cn1c(Cc2n[n+]3c(-c4ccccc4)cc(-c4ccccc4)nc3n2C)n[n+]2c(-c3ccccc3)cc(-c3ccccc3)nc12`, the “% Inhibition” value turned out to be 95% and the Z score is given as -10.43.

Turning to `Cc1ccc([C@H]2C=NN(c3ccc(Br)cc3)C2=O)cc1`, the “% Inhibition” value was found to be 76% and the Z score was -2.14.

In the case of `COc1ccc(C)c2sc(N(CCCn3ccnc3)C(=O)Cc3ccc(F)cc3)nc12`, the “% Inhibition” value was 78% and the Z score is -7.85.

As to `O=C(CCc1c(F)cccc1Cl)N1CC(Nc2cnccn2)C1`, the “% Inhibition” value is -6% and the Z score is recorded as 0.7.

As for `CCOc1cc(C(=O)Nc2ccc3nc4c(c(Nc5ccc(OC)c(OC)c5)c3c2)CCCC4)cc(OCC)c1OCC`, the “% Inhibition” value turned out to be 93% and the Z score is -11.16.
